Experimental findings from PubChem BioAssay (NCATS) are described below.

Results filed as inconclusive are left out. The source made the active and inactive calls. Unless noted, calls follow the shape of the dose curve; as a rule, active = well fitted curve in the direction sought with a large enough effect; inconclusive = small, poorly fitted or top-dose-only effect, or another doubt; inactive = no such curve, though single readings can be large; an effect the other way counts as inactive or inconclusive.

The target in assay [1] is Ubiquitin carboxyl-terminal hydrolase 2 (Homo sapiens) (UniProt O75604). Nature of the assay: qHTS Validation Assay for Inhibitors of Ubiquitin-specific Protease USP2a Using CHOP2 as the Reporter (AID 463106). An outline of the steps:
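Readout was coupled fluorescence (Ex 485/Em 531 nm), read 60 min after adding 25 nM final Ub-CHOP2 and 25 nM reporter substrate. Beforehand, 10 nM final USP2 core had 30 min at RT with compound in pH 8.0 buffer. Curves were fitted after normalization to NEM and flagged for artifacts using time-zero reads.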
For orientation: Quantitative high-throughput screening tests each substance at several concentrations.

For assay [2], the target named is DNA polymerase III PolC-type (Bacillus subtilis (strain 168)) (UniProt P13267). The assay is described as follows: qHTS Validation Assay for the Inhibitors of DNA Replication in Gram-Positive Bacteria (AID 485295).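 Also: reconstituted holoenzyme with PolC plus beta clamp SSB and primase; PicoGreen fluorescence of double-stranded DNA made on primed circular M13 template; series mostly up to about 57 µM.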 In a few lines:
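Primed replication of single-stranded M13Gori by a four-protein B. subtilis holoenzyme is measured at room temperature. Double-stranded product is quantified by PicoGreen fluorescence after an EDTA stop; inhibition is scaled between DMSO and EDTA controls.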

The target in assay [3] is Tumor susceptibility gene 101 protein (Homo sapiens) (UniProt Q99816). The assay is described as follows: qHTS Validation Assay for Iinhibitors of HIV-1 Budding by Blocking the Interaction of PTAP/TSG101 (AID 485342; calls by dose curve). In a few lines:
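Fluorescence anisotropy measured PTAP-Tsg101 interaction. Final concentrations were 10 uM protein domain and 50 nM labeled peptide, equilibrated 20 min at room temperature.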

Assay [4] can be described thus: qHTS Validation Assay to Find Inhibitors of Chronic Active B-Cell Receptor Signaling (AID 485345; active = well fitted curve in the direction sought with a large enough effect in the main read-out, with a control signal flat, not every such curve was filed as active). In a few lines: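 Read-out: ratio of filter-corrected green (IkappaBalpha fusion) to red (native) luciferase signal in doxycycline-induced TMD8 cells after 4 h at 37C. Titration spanned 46 uM–3 nM; Data were normalised to basal cells and 10 uM MG-132 wells.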
Assay [5] concerns the target Beta-2 adrenergic receptor (Homo sapiens) (UniProt P07550). Nature of the assay: qHTS validation assay of beta-arrestin-biased ligands of beta2-adrenergic receptor (AID 485366). An outline of the steps: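 Agonism was measured as beta-arrestin recruitment to recombinant beta2-AR, releasing tTA to drive luciferase. Cells were exposed for 18 hr at 37 degrees C to a series up to 46 microM. %Activity from corrected luminescence gave concentration-response curves.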

In assay [6] the target is ATP-dependent 6-phosphofructokinase (Trypanosoma brucei brucei) (UniProt O15648). The assay is described as follows: qHTS Validation Assay to Find Inhibitors of T. brucei phosphofructokinase (AID 485368). The following applies: outcome: dose series up to 57.5 µM. In a few lines: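 ADP-Glo luminescence, two-step: residual ATP depleted, then ADP converted to ATP for luciferase. Enzyme 1.25 nM, F6P 0.5 mM, ATP 0.1 mM, pH 8.0 TEA buffer, 45 min RT. Curves fitted and classed by quality and efficacy.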

A short description of assay [7]: Quantitative high throughput screen for delayed death inhibitors of the malarial parasite plastid, 96 hour incubation (AID 488745).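 Also: luciferase-expressing P. falciparum in erythrocytes at 2% hematocrit and 0.1% parasitemia; series mostly up to about 29 µM; nearly all actives have a fitted effect of over 70% in size.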 An outline of the steps:
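Luciferase-expressing P. falciparum, infected RBCs 2% Hct/0.1% parasitemia (final); 96 h cpd exposure, 37 C, 5% CO2; RPMI 1640 + 0.5% Albumax, bicarbonate, gentamycin. Readout: luminescence loss = growth inhibition.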

Assay [8] is described as follows: Quantitative high throughput screen for delayed death inhibitors of the malarial parasite plastid, 48 hour incubation (AID 488752). Also: nearly all actives have a fitted effect of over 65% in size. An outline of the steps: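 Luciferase-expressing P. falciparum in RBCs, 2% Hct, 0.1% parasitemia final; RPMI 1640 + 0.5% Albumax; 48 h, 37 C, 5% CO2; luminescence readout, signal drop = growth inhibition.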
Assay [9] deals with Thioredoxin reductase 1, cytoplasmic (Rattus norvegicus) (UniProt O89049). Nature of the assay: qHTS Assay for Substrates of Mammalian Selenoprotein Thioredoxin Reductase 1 (TrxR1) (AID 488772).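 Also: series mostly up to about 57 µM; a drop in NADPH fluorescence below the no-compound background marks a TrxR1 substrate.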 In a few lines:
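In this dual-purpose format, potential substrates are identified from the first fluorescence read after selenite addition, not from the 8-minute delta. Rat enzyme is preincubated with NADPH and then with compound at ~22 deg C.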

Assay [10] shares this target. The assay is described as follows: qHTS Assay for Inhibitors of Mammalian Selenoprotein Thioredoxin Reductase 1 (TrxR1) (AID 488773).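 Also: drop in NADPH fluorescence over an 8 min run after selenite addition; series mostly up to about 57 µM; nearly all actives have a fitted effect of over 40% in size.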 The following applies: Potency: inhibition. An outline of the steps:
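Inhibition is scored from the loss of NADPH fluorescence between first and last reads of an 8-min kinetic run. Selenite (400 uM) was the substrate, added after 15 min compound preincubation at room temperature.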

The target of assay [11] is Flap endonuclease 1 (Homo sapiens) (UniProt P39748). Nature of the assay: qHTS Validation Assay for the Inhibitors of Human Flap endonuclease 1 (FEN1) (AID 488816). Also: potency is read from the fitted curve at half-maximal effect. An outline of the steps:
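qHTS format: compounds and 10 nM FEN1 incubated 15 min at room temperature before adding 50 nM substrate. Cleavage followed by reads at 0 and 15 min; normalized data fitted to a four-parameter Hill curve.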

Assay [12] addresses M-phase phosphoprotein 8 (Homo sapiens) (UniProt Q99549). The assay is described as follows: qHTS Validation Assay for Inhibitors for MPP8 Chromodomain Interactions with Methylated Histone Tails (AID 488949).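 Also: AlphaScreen signal from MPP8 chromodomain bound to biotinylated H3K9me3 peptide; top concentration of the series differs between compounds; nearly all actives have a fitted effect of over 55% in size.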 In a few lines: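 Disruption of the preformed MPP8–trimethyl-H3K9 peptide complex (both 50 nM, 30 min, RT) is measured after 30 min compound exposure, using AlphaScreen proximity beads; aurintricarboxylic acid titration serves as plate control.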

Assay [13] addresses Chromobox protein homolog 1 (Homo sapiens) (UniProt P83916). The assay is described as follows: qHTS Validation Assay for Inhibitors of HP1-beta Chromodomain Interactions with Methylated Histone Tails (AID 488953).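 Also: loss of AlphaScreen luminescence from HP1-beta binding biotinylated H3K9me3 peptide; series mostly up to about 110 µM; nearly all actives have a fitted effect of over 50% in size.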 An outline of the steps:
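AlphaScreen proximity readout: streptavidin donor and Ni-chelate acceptor beads, 10 ug/mL final, 30 min dark, RT. Complex of 50 nM HP1-beta and 50 nM b-H3(1-18)K9me3 formed 30 min, then compound-treated 30 min; PBS pH 7.4/0.01% Tween-20.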

Assay [14] deals with Methanococcus maripaludis chaperonin (MmCpn) (UniProt Q6LX38). The assay is described as follows: High-Throughput Screening for Modulators of Cytosolic Chaperonin Activity: MmCpn Primary Screen (AID 488978).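 Also: 50 nM MmCpn enzyme hydrolysing 30 µM ATP at 37 °C.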 An outline of the steps: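 Measures ATPase turnover of the M. maripaludis chaperonin (50 nM final) against 30 uM ATP over 10 min at 37C, with compound added 5 min beforehand at room temperature. ADP is quantified by HTRF immunodetection.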

Assay [15] concerns the target Transient receptor potential cation channel subfamily V member 1 (Homo sapiens) (UniProt Q8NER1). The assay is described as follows: HTS Assay for Compounds that Act as Enhancers of the Vanilloid Receptor 1 (AID 488979). In a few lines:
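Calcium influx kinetics via Fluo-8 (480/520 nm) in TRPV1-expressing cells, 2000/well cultured overnight at 35.5C. Compound-alone read 3 min (agonist phase), followed by EC20 capsaicin challenge for 2 min (enhancer phase).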

Assay [16] has as its target Thyrotropin receptor (Homo sapiens) (UniProt P16473). The assay is described as follows: qHTS Assay for Antagonists of the Thyroid Stimulating Hormone Receptor (AID 488980). Also: series mostly up to about 58 µM. In a few lines:
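Cells expressing human TSHR (HEK293) are dispensed in HBSS/HEPES containing 70 uM RO 20-1724, compound is added, then TSH at EC80 (4 nM final). Antibody in lysis buffer follows, 30 minutes at room temperature before HTRF detection.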

Assay [17] deals with D(1A) dopamine receptor (Homo sapiens) (UniProt P21728). Nature of the assay: HTS Assay for Allosteric Agonists of the Human D1 Dopamine Receptor: Primary Screen for Agonists (AID 488981). Also: potency is read from the fitted curve at half-maximal effect. In a few lines: (§1)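 Calcium flux in an inducible, force-coupled HEK293 Trex D1 line (overnight at 30 C): agonist mode is the 180 s kinetic read after compound; potentiator mode is the following 180 s read after dopamine at EC20.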

Assay [18] has the same target. The assay is described as follows: HTS Assay for Allosteric Agonists of the Human D1 Dopamine Receptor: Primary Screen for Potentiators (AID 488982). In a few lines: as §1
For assay [19] the target is unchanged. The assay is described as follows: HTS Assay for Allosteric Agonists of the Human D1 Dopamine Receptor: Primary Screen for Antagonists (AID 488983).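 Also: calcium flux response to an EC80 dopamine challenge measured with no-wash dye; nearly all actives have a fitted effect of over 65% in size.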 Also: potency is read from the fitted curve at half-maximal effect. An outline of the steps:
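Calcium flux readout, no-wash dye, inducible HEK293 T-REx D1 line (force-coupled). Compound added after 10 s baseline, 180 s kinetic read; then dopamine at EC80, further 180 s read.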

Assay [20] deals with ATP-dependent 6-phosphofructokinase (Trypanosoma brucei brucei) (UniProt O15648). Nature of the assay: qHTS Assay to Find Inhibitors of T. brucei phosphofructokinase: hit validation (AID 492961).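 Also: luminescence reports ADP formed as PFK phosphorylates fructose-6-phosphate with ATP; series mostly up to about 51 µM.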 An outline of the steps: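 ADP-Glo luminescence read-out of ADP formed by 1.25 nM PFK from 0.1 mM ATP and 0.5 mM F6P (TEA pH 8.0, 45 min, RT). Compounds titrated; activity normalized to no-enzyme and full-enzyme controls.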

Chain of Thioredoxin reductase 1, cytoplasmic (Rattus norvegicus) (O89049 whole entry, looked up): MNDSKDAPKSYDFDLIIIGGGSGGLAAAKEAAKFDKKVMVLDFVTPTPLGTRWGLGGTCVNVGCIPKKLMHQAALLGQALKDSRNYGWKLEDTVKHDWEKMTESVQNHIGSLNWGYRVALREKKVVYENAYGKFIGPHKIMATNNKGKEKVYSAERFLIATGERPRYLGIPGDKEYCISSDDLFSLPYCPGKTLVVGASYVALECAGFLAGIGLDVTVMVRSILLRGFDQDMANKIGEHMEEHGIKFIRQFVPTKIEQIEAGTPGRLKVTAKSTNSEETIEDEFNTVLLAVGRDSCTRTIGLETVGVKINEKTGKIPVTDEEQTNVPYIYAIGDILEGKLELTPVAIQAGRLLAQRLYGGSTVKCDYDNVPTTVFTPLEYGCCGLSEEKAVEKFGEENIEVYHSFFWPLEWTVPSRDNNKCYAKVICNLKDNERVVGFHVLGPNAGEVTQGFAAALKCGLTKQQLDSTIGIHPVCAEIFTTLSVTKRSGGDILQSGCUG
Chain of Beta-2 adrenergic receptor (Homo sapiens) (P07550 whole entry, looked up): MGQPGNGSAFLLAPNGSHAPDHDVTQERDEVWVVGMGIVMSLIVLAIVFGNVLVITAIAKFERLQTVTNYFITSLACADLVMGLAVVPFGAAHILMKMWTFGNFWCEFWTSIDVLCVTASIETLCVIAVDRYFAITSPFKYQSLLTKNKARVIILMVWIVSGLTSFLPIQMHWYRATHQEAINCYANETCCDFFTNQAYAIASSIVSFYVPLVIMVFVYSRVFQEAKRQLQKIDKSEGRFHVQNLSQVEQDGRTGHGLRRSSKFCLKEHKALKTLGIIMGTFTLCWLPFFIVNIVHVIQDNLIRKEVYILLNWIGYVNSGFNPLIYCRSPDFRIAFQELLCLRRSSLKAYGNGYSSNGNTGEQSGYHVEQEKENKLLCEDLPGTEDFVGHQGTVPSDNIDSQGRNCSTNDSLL
Chain of Thyrotropin receptor (Homo sapiens) (P16473 whole entry, looked up): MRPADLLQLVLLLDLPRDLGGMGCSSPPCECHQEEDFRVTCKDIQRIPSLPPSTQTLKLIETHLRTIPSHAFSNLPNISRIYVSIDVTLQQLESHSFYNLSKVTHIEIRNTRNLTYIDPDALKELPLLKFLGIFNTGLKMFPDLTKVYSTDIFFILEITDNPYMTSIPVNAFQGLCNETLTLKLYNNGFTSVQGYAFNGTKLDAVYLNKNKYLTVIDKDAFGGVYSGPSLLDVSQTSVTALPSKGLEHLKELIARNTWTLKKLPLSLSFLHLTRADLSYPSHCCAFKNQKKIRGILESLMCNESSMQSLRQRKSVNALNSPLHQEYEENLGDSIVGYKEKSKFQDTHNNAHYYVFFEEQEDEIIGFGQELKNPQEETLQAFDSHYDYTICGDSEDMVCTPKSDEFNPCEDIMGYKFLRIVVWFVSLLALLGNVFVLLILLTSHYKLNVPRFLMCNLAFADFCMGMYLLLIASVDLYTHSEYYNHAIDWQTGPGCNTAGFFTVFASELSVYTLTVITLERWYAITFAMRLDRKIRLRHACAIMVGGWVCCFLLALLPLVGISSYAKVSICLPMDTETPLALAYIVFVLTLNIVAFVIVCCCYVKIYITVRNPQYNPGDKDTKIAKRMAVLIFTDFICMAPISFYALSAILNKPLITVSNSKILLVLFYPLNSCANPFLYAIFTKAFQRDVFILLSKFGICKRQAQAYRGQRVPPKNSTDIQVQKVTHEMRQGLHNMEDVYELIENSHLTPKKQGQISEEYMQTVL
Chain of Chromobox protein homolog 1 (Homo sapiens) (P83916 whole entry, looked up): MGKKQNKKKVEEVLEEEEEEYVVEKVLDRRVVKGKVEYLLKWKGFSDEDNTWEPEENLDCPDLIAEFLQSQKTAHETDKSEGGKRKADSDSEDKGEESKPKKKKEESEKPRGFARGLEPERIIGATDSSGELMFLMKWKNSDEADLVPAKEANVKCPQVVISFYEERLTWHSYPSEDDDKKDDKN
Chain of ATP-dependent 6-phosphofructokinase (Trypanosoma brucei brucei) (O15648 whole entry, looked up): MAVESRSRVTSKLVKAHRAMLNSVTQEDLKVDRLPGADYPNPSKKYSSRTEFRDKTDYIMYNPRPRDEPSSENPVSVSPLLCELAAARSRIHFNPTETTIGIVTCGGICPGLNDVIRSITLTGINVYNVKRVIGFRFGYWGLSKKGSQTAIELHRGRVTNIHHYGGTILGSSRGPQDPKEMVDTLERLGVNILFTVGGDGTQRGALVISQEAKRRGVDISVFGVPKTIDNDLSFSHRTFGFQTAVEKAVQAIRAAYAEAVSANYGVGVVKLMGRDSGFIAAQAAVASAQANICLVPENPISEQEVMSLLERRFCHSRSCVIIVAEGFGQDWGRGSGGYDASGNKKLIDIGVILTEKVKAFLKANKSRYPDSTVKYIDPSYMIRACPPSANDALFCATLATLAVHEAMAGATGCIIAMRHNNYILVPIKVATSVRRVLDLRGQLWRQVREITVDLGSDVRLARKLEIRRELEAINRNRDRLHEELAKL
Chain of Ubiquitin carboxyl-terminal hydrolase 2 (Homo sapiens) (O75604 whole entry, looked up): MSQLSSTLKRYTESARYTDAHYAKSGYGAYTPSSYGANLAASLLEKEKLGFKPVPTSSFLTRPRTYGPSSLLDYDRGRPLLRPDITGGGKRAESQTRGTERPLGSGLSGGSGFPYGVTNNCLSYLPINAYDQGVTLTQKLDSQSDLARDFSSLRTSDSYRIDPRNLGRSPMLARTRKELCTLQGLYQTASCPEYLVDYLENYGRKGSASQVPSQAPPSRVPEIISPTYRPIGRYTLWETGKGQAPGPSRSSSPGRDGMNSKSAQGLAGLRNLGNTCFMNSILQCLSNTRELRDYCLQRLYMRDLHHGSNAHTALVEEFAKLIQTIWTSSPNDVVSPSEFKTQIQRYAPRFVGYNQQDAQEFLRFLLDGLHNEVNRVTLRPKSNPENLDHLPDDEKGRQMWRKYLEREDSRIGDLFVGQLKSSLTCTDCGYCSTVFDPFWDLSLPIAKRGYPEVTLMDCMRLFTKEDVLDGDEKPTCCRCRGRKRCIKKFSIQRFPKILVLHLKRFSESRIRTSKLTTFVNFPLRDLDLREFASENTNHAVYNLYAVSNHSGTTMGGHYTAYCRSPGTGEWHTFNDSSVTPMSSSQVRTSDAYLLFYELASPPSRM
Chain of D(1A) dopamine receptor (Homo sapiens) (P21728 whole entry, looked up): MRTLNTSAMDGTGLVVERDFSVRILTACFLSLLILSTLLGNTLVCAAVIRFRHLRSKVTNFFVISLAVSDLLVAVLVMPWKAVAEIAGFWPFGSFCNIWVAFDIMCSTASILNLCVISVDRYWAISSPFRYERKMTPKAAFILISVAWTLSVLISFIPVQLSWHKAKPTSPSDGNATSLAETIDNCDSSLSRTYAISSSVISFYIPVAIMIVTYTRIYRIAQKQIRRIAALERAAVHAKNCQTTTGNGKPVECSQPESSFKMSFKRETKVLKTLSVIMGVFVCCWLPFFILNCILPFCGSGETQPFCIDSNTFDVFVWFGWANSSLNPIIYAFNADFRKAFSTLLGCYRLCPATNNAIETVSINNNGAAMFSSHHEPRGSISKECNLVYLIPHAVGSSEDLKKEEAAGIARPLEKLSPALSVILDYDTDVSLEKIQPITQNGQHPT
Chain of Tumor susceptibility gene 101 protein (Homo sapiens) (Q99816 whole entry, looked up, the tested form may be a part): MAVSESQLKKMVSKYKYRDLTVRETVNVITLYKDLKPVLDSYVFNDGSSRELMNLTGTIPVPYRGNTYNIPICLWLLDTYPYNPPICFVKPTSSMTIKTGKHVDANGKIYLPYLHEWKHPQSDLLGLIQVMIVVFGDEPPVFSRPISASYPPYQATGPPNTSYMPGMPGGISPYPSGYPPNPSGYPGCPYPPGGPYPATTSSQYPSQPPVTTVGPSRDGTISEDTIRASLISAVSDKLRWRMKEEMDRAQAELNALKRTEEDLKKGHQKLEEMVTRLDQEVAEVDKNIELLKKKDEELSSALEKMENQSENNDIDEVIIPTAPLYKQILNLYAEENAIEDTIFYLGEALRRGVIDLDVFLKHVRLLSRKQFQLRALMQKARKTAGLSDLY
Chain of Flap endonuclease 1 (Homo sapiens) (P39748 whole entry, looked up): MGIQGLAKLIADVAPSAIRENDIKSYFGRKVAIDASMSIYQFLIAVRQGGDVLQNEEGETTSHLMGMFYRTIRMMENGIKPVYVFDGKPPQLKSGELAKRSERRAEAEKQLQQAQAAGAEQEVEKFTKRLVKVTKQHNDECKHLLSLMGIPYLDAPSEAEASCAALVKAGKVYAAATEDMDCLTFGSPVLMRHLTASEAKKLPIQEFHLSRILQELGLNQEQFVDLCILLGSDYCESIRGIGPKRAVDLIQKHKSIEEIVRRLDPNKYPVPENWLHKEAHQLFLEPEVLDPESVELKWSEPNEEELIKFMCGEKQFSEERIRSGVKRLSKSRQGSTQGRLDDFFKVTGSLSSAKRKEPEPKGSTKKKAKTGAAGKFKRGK
Chain of Methanococcus maripaludis chaperonin (MmCpn) (Q6LX38 1-543): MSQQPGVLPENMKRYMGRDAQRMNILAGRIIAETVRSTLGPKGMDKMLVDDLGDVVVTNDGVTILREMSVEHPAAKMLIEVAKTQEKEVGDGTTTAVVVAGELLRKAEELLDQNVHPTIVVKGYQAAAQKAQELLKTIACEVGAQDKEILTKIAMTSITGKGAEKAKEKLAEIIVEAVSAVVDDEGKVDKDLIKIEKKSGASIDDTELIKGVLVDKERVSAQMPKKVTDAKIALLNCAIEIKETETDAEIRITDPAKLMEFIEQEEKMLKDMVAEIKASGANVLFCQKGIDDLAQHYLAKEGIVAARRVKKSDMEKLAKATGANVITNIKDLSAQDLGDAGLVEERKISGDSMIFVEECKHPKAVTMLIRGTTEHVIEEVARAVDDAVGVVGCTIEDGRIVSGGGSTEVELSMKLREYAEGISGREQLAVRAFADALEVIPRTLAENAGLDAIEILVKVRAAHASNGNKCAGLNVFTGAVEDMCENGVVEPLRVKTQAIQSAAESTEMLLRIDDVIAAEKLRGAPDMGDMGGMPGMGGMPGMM

Regarding `Nc1ccc(S(=O)(=O)Nc2ccnn2-c2ccccc2)cc1`, the outcome in assay [1], in assay [3], in assay [4], in assay [5], in assay [6] and in assay [9] was inactive. The result in assay [14], in assay [15], in [16] and in assay [20] was inactive. The Potency result in assay [2], in assay [7], in [8], in [10], in assay [11] and in assay [12] was “inactive” each time. Further, the Potency entry in assay [13], in assay [17], in assay [18] and in [19] was “inactive” each time.
Regarding `NC[C@H](O)c1ccc(O)c(O)c1`, the outcome in assay [1], in assay [3], in assay [4], in assay [5], in [9] and in assay [14] was inactive. Moreover, the outcome in assay [15] was inactive. Moreover, the Potency result in [2], in [7], in assay [8], in [12], in assay [13] and in assay [18] was “inactive” throughout. For the same molecule, the Potency in assay [11] is 2120 nM (active); in [17] it was 2240 nM (active); in assay [19], 2000 nM (active).
Turning to `Cc1cn[nH]c1`, the molecule was called inactive in [1], in [3], in assay [4], in assay [5], in assay [9] and in assay [14]. Also, the outcome in assay [15], in [16] and in assay [20] was inactive. Moreover, the Potency result in [2], in assay [7], in assay [8], in [10], in assay [11] and in assay [12] was “inactive” in each case. The Potency entry in assay [13], in assay [17], in assay [18] and in [19] was “inactive” each time.
Consider `CC(=O)Oc1ccccc1C(=O)O`, for which the outcome in assay [1], in assay [3], in assay [4], in [5], in assay [6] and in assay [9] was inactive. In addition, the outcome in assay [14], in assay [15], in assay [16] and in [20] was inactive. The Potency entry in [2], in [7], in assay [8], in [10], in assay [11] and in [12] was “inactive” each time. Also, the Potency entry in assay [13], in assay [17], in assay [18] and in [19] was “inactive” throughout.
Consider `O=c1[nH]cnc2[nH]ncc12`, for which the molecule was classed as inactive in assay [1], in assay [3], in [4], in assay [5], in [6] and in assay [9]. For the same molecule, the molecule was called inactive in assay [14] and in [15]. The Potency entry in assay [2], in assay [7], in [8], in [10], in [11] and in assay [12] was “inactive” throughout. Further, the Potency result in assay [13], in [17], in assay [18] and in assay [19] was “inactive” throughout.
Take `N=c1nc(N2CCCCC2)cc(N)n1O`: the outcome in assay [1], in assay [3], in [4], in [5], in assay [9] and in assay [14] was inactive. For the same molecule, the outcome in assay [15] and in assay [16] was inactive. The Potency result in assay [2], in assay [7], in assay [8], in [10], in assay [11] and in [12] was “inactive” in each case. Further, the Potency result in assay [13], in [17], in [18] and in assay [19] was “inactive” in each case.
As for `N[C@@H]1CONC1=O`, the molecule was classed as inactive in [1], in assay [3], in assay [4], in [5], in assay [9] and in assay [14]. Besides, the result in [15], in assay [16] and in assay [20] was inactive. The Potency result in assay [2], in assay [7], in assay [8], in assay [10], in assay [11] and in [12] was “inactive” throughout. Moreover, the Potency result in [17], in [18] and in [19] was “inactive” each time.
